The values below come from PubChem BioAssay AID1347423 (Functional Genomics Laboratory (NCATS/FGL), 2020).

In all, about 52,000 sequences went through this assay and about 210 (0.4%) were called active. The entries come from a sample that favours actives as a whole. Unmarked numbers belong to inactive results.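 Rule for the calls: active = gene whose silencing raises cell survival under the drug, median off-target-corrected z-score across its silencing RNAs 2 or more; inactive = the rest.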

The assay can be described thus: Resistance to Poly (ADP-Ribose) Polymerase inhibitor: Gene Identification via Genome-wide siRNA Screen. The following applies: mouse BRCA2 R2336H ES cells, olaparib, CellTiter-Glo viability; active compounds read high. The text has this:
The role of Poly (ADP-Ribose) Polymerase (PARP) proteins in DNA repair has been elegantly utilized for the synthetic lethality-based treatment of BRCA-deficient tumors by PARP inhibitors. PARP inhibitors are now being used for treatment of BRCA-deficient breast and ovarian cancers. […] While several mechanisms of drug resistance have been identified, majority of these tumors develop drug resistance due to unknown causes. To identified novel regulators of chemo-resistance in BRCA2-mutated cells, we performed a genome wide siRNA library screen. We have found ES cells expressing a hypomorphic allele of BRCA2 to be hypersensitive to PAPP inhibitors (such as olaparib). We used ES cells expressing a mutant allele of BRCA2 that has a single amino acid substitution at position 2336 (arginine to histidine, R2336H). The screen was conducted using an Ambion (Thermo) Silencer Mouse Genome siRNA collection. The library targets 17,575 mouse genes with 3 siRNAs per gene. TET2 (E130014J05Rik) was identified as a top candidate.
Transfections were performed in 384 well plates (Corning 3707). Plates were coated with 0.1% gelatin in H2O overnight at ambient temperature. Gelatin solution was aspirated (BioTek EL406) and siRNAs were printed using a Bravo VPrep liquid handler integrated within a BioCel automation platform (Agilent). Cell viability was measured using CellTiter Glo (Promega). For transfections, […] of serum free media containing Lipofectamine RNAiMax […] was added to wells containing siRNA (0.8pmol). Lipid and siRNA were allowed to complex for 45 min at ambient temperature before addition of 1000 cells in DMEM, 30% FBS to yield final transfection mixtures containing 20 nM siRNA in DMEM, 15% FBS. PARPi (olaparib, AZD2281) was added 48 h post-transfection (500 nM) and viability (CellTiter Glo, Promega) was assayed 72 h later on a PerkinElmer Envision 2104 Multilabel plate reader. Ambion Silencer Select Negative Control #2 was incorporated on all screening plates (16 wells) and the median negative control value on each plate was used for normalization. An siRNA targeting Trp53 was used as a positive control. This control yielded a median protective effect of ~1.9 fold versus negative control throughout the screen. The median absolute deviation (MAD) based z-score was calculated for each siRNA. Genes were then ranked by taking the median value for all siRNAs tested against a given gene. Scores were also adjusted for seed-based off-target effects to help deprioritize likely false positives.
In general terms: ATP-based viability assays read luminescence as a measure of living cells.
For the sequence CCACUGAAGUUUUCAUUCUTT against Olfr1055, the z-score was 0.663. For GCGAACAGAAAAGACCAAUTT against Col4a5 the value was 1.11; for GGAACCAAUAAAUCUGUGCTT against Rfxank, 0.27. In the case of “CCCAAUAAAACUUCCGGGATT against BC021608” it was 0.531. For the sequence GGUGGCACUCUUUCAGAUCTT against 6030446I19Rik, the z-score is 0.179. As for GAGCCUUCUAAGUCUGCACTT against Hist1h2bb, the z-score is 0.996. In the case of GGCAUCACUGAUGAAUGAATT against Pacsin2 it was -0.947 (active); in that of “CGUAUCAAACAGGAAAUGGTT against Arid5b”, 1.02. As to GCGGCAUAUGCCUACUCUUTT against Slc6a12, the z-score was -1.46 (active).

Regarding GGCUUUGAUUGAACAUGAGTT against Lypla2, the z-score is 0.783. In the case of CGAUAAUUUGGCUAAGUAUTT against Pip5k3, the z-score was 0.0345. In the case of GGAACUGAUGAAUAUUUCATT against Chrnb1 it was 0.177 (active); in that of GGUUUUAGAAGGGAAACAUTT against Ppp2r2c, -0.761; in that of GGGCACCUAUUCAGAUACCTT against Mtap2, 0.64. With GCAUGAAAACACGUUUGGGTT against Hdac11, the z-score was 0.768. On to GGAUAAUUCAGACAACAAUTT against Fus, for which the z-score is 3.47 (active). For CCCUGACGAAGCCAUACAUTT against Bcor the value was -1.33; for CCUGAUAUAUGACUUUGGCTT against Ntf5, -0.0586. For GGAGAGGAAUGGUGUGUUATT against 4931428D14Rik the value was -0.16; for GGGAGCUCCAUUUAAAUUATT against A230103N10Rik, 0.137.

For the sequence GGAACAUCAGGUGCAUGUGTT against Pkd1, the z-score is 1.9. Take GGGAGAAGAAAUGGUUUAATT against B230315M08Rik: the z-score is 1.54 (active). On to CCCUCCAAGAUAGAAGCGGTT against 2610021K21Rik, for which the z-score is 0.124.

Regarding GCUACAAAGCGAUGUUUCATT against Pola2, the z-score was -1.88. Consider GGUCAUUGGUCGCUGGUCATT against Gzmm, for which the z-score was 1.22. In the case of “GCUUGACCCUACACUACAGTT against Olfr1121” it was 1.25; in that of CGACAUGUAAAACUAUUGUTT against BC034097, 0.0442 (active).

Consider CGUUUGCUCUAAAGCCAGGTT against BC004728, for which the z-score was 1.02. In the case of “GGAACUGCUUACGAAAUACTT against Lama4” it was -0.374.

In the case of CCUUAGUUAGAAAUGUUGATT against Xkh, the z-score was 0.357. Take GCUGUAUUGAAGGUCCCUUTT against Olfr744: the z-score is -2.34. Take GGGUGUACAUUGAAAUUAATT against Epha4: the z-score was 1.05. GGUGCUAGUGUAUGAAUUATT against 9830109N13Rik: the z-score is 2.24.

With “GGGACUGUAAUGUUGACACTT against Olfr560”, the z-score is 0.851. In the case of GCAAGGUGCACCUAAAGCATT against Egr4 it was -2.04. In the case of “CCUUUUUCUGGAUUGGAAUTT against Klrd1” it was 1.78 (active). As for GCAUCUCACUCGUAAAGGUTT against 4732406D01Rik, the z-score is -0.389. In the case of CGAGGGAUAAGAGUCUACGTT against D4Bwg1540e it was -0.0629; in that of GGAGUUGAAGUUUGUGACATT against Acpp, 2.3 (active); in that of CGAUUUGGCCUUGAUGGGUTT against Wtip, -0.561. In the case of GCCAAUGUAACCUUCAAAATT against Lypla1 it was 0.603; in that of CCAAGUAUUUCACAAACCGTT against Slc29a1, 1.5. For “GCAUUCAGAAUGAGCUGACTT against Nfasc” the value was -0.0641.

GGAAUCGUCUGAGAAAUUCTT against Lgmn: the z-score is 0.618. As to GGAUAAAUGGUUCUAGAAATT against 3110006P09Rik, the z-score was -0.433 (active). In the case of GCACAGUGGAUGCAAUCAGTT against Btbd1, the z-score is 0.346. For GUCACUUGGCUUCCAUUGATT against Olfr510 the value was 1.19 (active). In the case of GCCCAUUAUUUUCGGACUGTT against Olfr845 it was -2.22. In the case of “GCUUUAGAUACGUGAUUAGTT against 5830417C01Rik” it was -1.26; in that of CCUAGUUGAAAAUUGGGAATT against 0610025O11Rik, -0.794; in that of GGUCCUUCCUCAGAUCCCUTT against 5730457F11Rik, 1.66 (active). GGAAAUAUGAUCCAUCCUGTT against Zfp282: the z-score was 1.65. As to GUACGUCAUGGGUCACUUCTT against Pomc1, the z-score was -0.0856. Turning to “CCAACUAUAACUCAGUCACTT against Ebf1”, the z-score is 0.374.

As for CCCUCGAUCCUUUUCACCUTT against Gja4, the z-score was 1.09.

Turning to GGCUCAACUGUGUUAAACATT against Tnfrsf4, the z-score is 0.801. On to GGAACGAGACUCAUCUUCUTT against Cic, for which the z-score is 1.35 (active). As to GCGCAAAGGUGAAACGUAGTT against E030011O05Rik, the z-score is -0.0435. In the case of CGAUUUCAGCUUAAAGCACTT against Lmo3 it was 1.44; in that of GGAAGAACUUUAAAAAUGCTT against Mic2l1, 0.477; in that of GGGACUUUCAUAAUGCCAGTT against Snip1, 0.733.

In the case of GGUACAGGAAAAAAGAAGATT against Msl31, the z-score is -0.435. GCUACUAUAUGCGUUUCUUTT against Fads2: the z-score is 1.88.

For the sequence “GGUUAAUGGGAAACUCUGCTT against Pias3”, the z-score was 2.89 (active). With GGACAGUGUUUACAAACUUTT against Fbxw7, the z-score is 0.328. In the case of GGAUGAAAAAUACUGGUGUTT against Ugt8 it was 3.17; in that of GGAAGGAAGAAAAAAUAGUTT against Acat1, -0.146; in that of GGAUGAGCUCAAGAAGUCCTT against Snrpa, -1.3. In the case of CCCUACCUUGAACGAGUACTT against Apoa1 it was 0.773 (active). In the case of GGUACCUGUUUGUUUUACATT against Epb4.1l4b it was 5.02; in that of GGGAAUUGCUCACCUCCAUTT against Klre1, -0.871; in that of “GGUGGGAAUGGGAAUCAGUTT against Akr1e1”, 1.57. Turning to GGAGUUUGCCACAAUUGUUTT against 2810408E11Rik, the z-score is -1.26. GGGCAUAGAGUCUCAAACUTT against Ptger1: the z-score was 0.492. Turning to GGCAAGAGAAUUCAGAUCUTT against Slc5a1, the z-score is 2.6. For GGUCACUGUUUCCCUAGACTT against Prss33 the value was -0.494 (active); for CCUUCGAACUCGAAAAAUUTT against Olfr722, 0.346. In the case of “CGUCUCAACAGAGUUGGAGTT against Hrmt1l1”, the z-score is 0.151.

As for CCCUAGAAUGGGAAUGUCATT against C030022K24Rik, the z-score is 0.313. For GGAACAUAGUAGCAUGCCATT against Leprel2 the value was -0.442; for GGCCAACUGAUUAAGAAACTT against Chrnb1, 2.28 (active); for GGCGCAUGUUUCCAGCAAUTT against Tbx18, 1.87.

Consider GCUAGUUGGAGCUAGAUUATT against E130320D18, for which the z-score was 0.013.

With GCGAGUUGGAAUUGAGAUCTT against Casp8, the z-score is 0.155. In the case of GGCUUUUUCCUCUACCCACTT against Trhde it was 0.762. For GGAAGAAAUGGACCAGCUGTT against Brp16 the value was -1.27; for GCUAUCAACAAUCUUCGAATT against Azi1, 0.37. On to GGAGUACAGUGAUGACAAGTT against Ing5, for which the z-score was 0.235. In the case of GGGUUUUGUGUAAAAGGUUTT against Olfr584 it was 1.72 (active); in that of GGUUUGAGCUCUUUAUUUUTT against Cyp2j13, 0.00818; in that of GCGAUUAAUGGCAUAGUUUTT against Sara1, -1.04.

GGAUUUUUCUUUUGAGCGATT against Figf: the z-score was -0.866. GCCAUAUACAGGUUCAAAGTT against Msh6: the z-score was 0.613.

Regarding CCAGCAUAUCUACUGUUCUTT against V1rf2, the z-score is -0.647. For the sequence GGGCCUAUAUAACAUCUUGTT against Usp11, the z-score is 0.581 (active).

With GGCAUCUGUUAUUGAAGUGTT against Vit, the z-score is 0.771. For GGAUGGUGACAUGAAAAUCTT against Ifng the value was -0.37; for “GGAAGAGAAAGACCUGAGATT against Glra1”, -0.8. For the sequence GCAAGUAUACACCUCUCAATT against Slc6a12, the z-score is 2.24 (active). GGUGAAAACCCUAACAGUCTT against A130007F10Rik: the z-score was 0.653. In the case of CGCAGAAGCUAAUAAACAGTT against Psmb6 it was -1.52.

On to GGAUGAUUUCCAGAGAGUATT against Rdh5, for which the z-score was -1.33. For GCACUAGUUCUCAAUUUAATT against Antxr1 the value was 0.317. In the case of “UAGCCAUCGCUCUUUCUUATT against Olfr594” it was -0.973; in that of GCACUGGAAUCAAACCAUCTT against Ppp2r5b, 2.45 (active). For “GCUUUACUUCUUCCUCAUUTT against Olfr924” the value was -0.698.
